TDP1 cell noCPT: qHTS for Inhibitors of human tyrosyl-DNA phosphodiesterase 1 (TDP1): qHTS in cells in absence of CPT; 420,000 compounds, 15% hits; AID 686978, 2013; Potency, µM (series often up to 46.2 µM), inactives show at the top dose activity change, negative = growth inhibition, hits mostly inhibitors; DT40 Tdp1-/- hTDP1 cells, no CPT, ATP luminescence, 48 h; note: potency is the fitted concentration of half-maximal effect; nearly all actives have a fitted effect of over 55% in size
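Camptothecin absent (DMSO only). Human TDP1-complemented DT40 knockout cells, 400 cells/well, 37 °C for minimum 48 hr; ATP measured via CellTiter-Glo, 30 min dark incubation, luminescence.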
IL1B secr inh: blocks inflammasome-driven IL-1 beta release | activity change, % at 57.5 µM | AID 743279 | 360,000 compounds, 4.7% hits | THP-1 LPS/ATP IL-1B secretion, AlphaLISA, 16 h; stronger effect = lower value; in the data active = activity change below about -50%; inconclusive = mostly about -30% to -49%
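Secreted IL-1B measured by AlphaLISA bead assay after 16 h compound exposure of THP-1 cells; compounds (final up to 57.5 uM) added 1 h before LPS (250 ng/mL) and ATP (1.25 mM) stimulation; lower signal means less secretion.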
TDP1 cell CPT: growth inhibition of DT40 Tdp1-/-;hTDP1 cells with camptothecin (screen for TDP1 inhibitors) | Potency, µM (titrated, usually from 46.2 µM), without a hit: at the top dose activity change, negative = growth inhibition, usual class: inhibitors | chicken DT40 Tdp1-/-;hTDP1 cells + 20 nM CPT, ATP luminescence, 48 h | 420,000 compounds, 12% hits | AID 686979; note: potency is the fitted concentration of half-maximal effect; nearly all actives have a fitted effect of over 55% in size
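Chicken DT40 Tdp1-/- cells stably complemented with human TDP1 were seeded at 400 cells/well in medium containing 20 nM camptothecin, exposed to pin-transferred compounds, and grown at 37 °C for at least 48 hr. Viability was read as ATP luminescence.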
ELG1 repair inh: inhibitors of ELG1-dependent DNA repair in HEK293T cells; HEK293T ELG1-luciferase reporter, luminescence, 16 h; DNA damage induced by 5-fluorouridine; Potency, µM (series often up to 46.1 µM), for inactives: top-dose activity change, negative = inhibition, most hits filed as inhibitors; 330,000 compounds, 2.3% hits; AID 504467; note: potency is the fitted concentration of half-maximal effect; nearly all actives have a fitted effect of over 55% in size
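In this reporter screen, reduction of luminescence relative to DMSO vehicle indicated activity. Compounds and 5-fluorouridine were added together to 2,000 cells per well, incubated for 16 hr at 37 °C, then developed with ONE-Glo.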
Giardia killer: Giardia lamblia killing. 340,000 compounds, 0.15% hits. Giardia lamblia trophozoite viability. activity change, % at 7.66 µM, hits read low; in the data active = activity change below about -80%; inconclusive = between about -30% and that limit;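 note: parasites exposed to compound for two days anaerobically before the ATP read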
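Compounds were tested on trophozoites seeded at 100 cells/well and held 48 hrs at 37 deg C anaerobically. An ATP-based luminescent kit measured the remaining live cells.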
TDP1 block: blocks human tyrosyl-DNA phosphodiesterase 1; Potency, µM (doses to about 130 µM), inactives show at the top dose activity change, negative = inhibition, hits mostly inhibitors; Q9NUW8; recombinant TDP1, AlphaScreen DNA substrate cleavage; 350,000 compounds, 0.28% hits; note: potency is the fitted concentration of half-maximal effect; nearly all actives have a fitted effect of over 40% in size
Target sequence (Q9NUW8 whole entry, looked up): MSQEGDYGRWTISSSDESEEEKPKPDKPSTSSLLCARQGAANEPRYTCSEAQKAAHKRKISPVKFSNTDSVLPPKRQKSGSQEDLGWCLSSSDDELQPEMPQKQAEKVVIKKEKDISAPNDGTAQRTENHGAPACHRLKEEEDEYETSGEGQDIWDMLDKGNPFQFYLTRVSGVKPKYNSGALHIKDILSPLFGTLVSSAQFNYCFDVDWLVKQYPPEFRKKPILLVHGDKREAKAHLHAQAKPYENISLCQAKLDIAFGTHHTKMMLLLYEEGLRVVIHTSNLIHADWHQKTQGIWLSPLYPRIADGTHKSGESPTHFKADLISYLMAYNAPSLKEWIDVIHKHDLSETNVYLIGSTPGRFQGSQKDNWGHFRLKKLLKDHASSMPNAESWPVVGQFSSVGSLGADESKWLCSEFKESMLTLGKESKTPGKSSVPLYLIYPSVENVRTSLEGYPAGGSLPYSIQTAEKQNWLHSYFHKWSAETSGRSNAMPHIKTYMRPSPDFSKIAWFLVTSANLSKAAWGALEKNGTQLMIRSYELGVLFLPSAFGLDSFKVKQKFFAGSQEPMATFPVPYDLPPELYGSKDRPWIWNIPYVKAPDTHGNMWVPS
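Here, a 5' biotin and 3' phosphotyrosine-FITC DNA oligonucleotide reports Tdp1 activity: intact substrate bridges AlphaScreen beads, while cleavage leaves a 3' phosphate and drops signal. All incubations at room temperature.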
Starred values were filed as active, the others as inactive; ? = inconclusive; / = not tested or not shown; [ ] = dose if it differs, or a comment. Most compounds without a hit are left out; they make up all but 19% or so of the library. Unless noted, calls come from the whole dose curve; as a rule, active = well fitted curve in the direction sought with a large enough effect; inconclusive = small, poorly fitted or top-dose-only effect, or another doubt; inactive = no such curve, though single readings can be large; an effect the other way counts as inactive or inconclusive. % is set by controls: 0 for no effect and ±100 for the full control effect.

SMILES	TDP1 cell noCPT	IL1B secr inh	TDP1 cell CPT	ELG1 repair inh	Giardia killer	TDP1 block
CN(C)/C=C/C(=O)c1cc(N2CCOCC2)ccc1[N+](=O)[O-]	0%	7	1%	5%	6	5%
COc1cc(C(=O)N(CCCN(C)C)c2nc3c(OC)cccc3s2)cc(OC)c1OC	21µM*	/	?	/	/	-1%
O=C(/C=C/c1cccnc1)c1cc(F)ccc1O	21µM*	-7	?	?	-6	-14%
CN(C)c1cccc(C(=O)Nc2cc(C(F)(F)F)ccc2-n2cnc3ccccc32)c1	-6%	-14	-6%	-3%	-29	3%
COc1ccccc1NC(=S)N(Cc1ccco1)Cc1cc2ccc(C)c(C)c2[nH]c1=O	0.58µM*	11	0.58µM*	?	-17	8%
COc1ccc(Br)cc1CN(C)C(=O)c1ccccc1OCc1c(C)noc1C	16µM*	-65*	?	-24%	3	0%
CCc1ccc2c(c1)c1nnc(NN)nc1n2CC	18µM*	-2	?	16µM*	7	8%
Cc1cc(C)cc(NC(=O)N(CCC#N)Cc2cccs2)c1	-28%	/	4%	1%	-4	/
O=C(N(c1ccccc1)c1ccccc1)N(c1ccccc1)c1ccccc1	21µM*	-23	?	?	9	-3%
CN1C(=O)Cc2cc(S(=O)(=O)CCC(=O)Nc3ccc(Cl)c(C(F)(F)F)c3)ccc21	?	/	23µM*	/	/	0%
C/C(Sc1nnc(Cc2ccccc2)o1)=C(\O)c1ccccc1	?	12	?	/	-10	/
O=S(=O)(NC1CC(NS(=O)(=O)OCC(Cl)(Cl)Cl)C2CCCCC12)OCC(Cl)(Cl)Cl (stereo not drawn)	15µM*	-19	15µM*	?	-5	/
CC1(C(=O)NS(=O)(=O)c2cccc(Cl)c2)CCN1C(=O)Cc1ccc(Cl)cc1Cl (stereo not drawn)	-13%	-19	-10%	/	/	/
CCN1CCN(C(=O)C2CCN(Cc3cc(Cl)ccc3O)CC2)CC1	-5%	-77*	-7%	12%	23	-8%
Cc1ccc(Oc2ccccc2/C=N/O)cc1	21µM*	-16	12µM*	-16%	-15	2%
CCC(C)NC(=O)Cn1c(=O)c2cccn2c2ccc(F)cc21 (stereo not drawn)	-7%	/	-12%	/	/	-4%
O=C(C=Cc1ccc2c(c1)OCO2)OCC=Cc1ccc2c(c1)OCO2	-15%	-10	19%	/	16	/
CC(=O)N(/N=C/c1cccc(C)c1)c1nc(-c2ccc(Br)cc2)cs1	?	61	21µM*	2%	16	-2%
COc1ccc(OC(C)C(=O)NC2CCCCCC2)cc1 (stereo not drawn)	2%	28	-5%	/	-7	/
Cc1cccc(NC(=O)CCN2C(=O)C3C4C=CC(C4)C3C2=O)n1 (stereo not drawn)	23µM*	5	16µM*	17%	-9	9%
COC(=O)c1ccc(CSC2=NC[C@@H]3[C@@H]4C(=O)N(C)C(=O)[C@@H]4[C@](Cc4ccccc4)(C(=O)OC)N23)cc1	?	-7	16µM*	3%	-9	0%[56.1 µM]
COC(=O)c1cccc(C(=O)N2CCc3c(C(=O)OC)c(OCc4ccccn4)cc(=O)n3CC2)c1	-13%	/	-3%	/	/	/
CCOCCCNCC(=O)Nc1ccccc1N1CCOCC1	0%	4	-10%	-1%	-8	0%
Cc1c(C(C)C[C@H](C)O)oc(=O)c2c1Oc1c(C)c(C(C)C[C@H](C)O)oc(=O)c1C2 (stereo partly drawn)	?	6	?	6%	-2	0%
COc1ccccc1NC(=O)c1cnn(-c2ccccc2)c1-n1cccc1	18µM*	/	18µM*	/	/	-5%
SMILES	TDP1 cell noCPT	IL1B secr inh	TDP1 cell CPT	ELG1 repair inh	Giardia killer	TDP1 block
O=c1c(Cc2c(F)cccc2Cl)c(O)ccn1C1CC1	2%	12	-1%	14%	1	0%
O=C(Nc1ccc(N2CCOCC2)cc1)c1ccc(Br)o1	-23%	?	-11%	?	?	/
O=C(O)CN(CC(=O)O)CC1=CC2C(=CC1=O)Oc1cc(O)c(CN(CC(=O)O)CC(=O)O)cc1C21OC(=O)c2ccccc21 (stereo not drawn)	?	/	-21%	/	/	/
Cn1cc(CCNCc2cn[nH]c2-c2ccc(-c3ccccc3)cc2)cn1	?	-22	?	?	-7	/
Cc1ccc(CNC(=O)c2cc(S(=O)(=O)N3CCCCC3)cn2C)cc1	21µM*	/	?	/	/	8%
Oc1cccc(Nc2cc(-c3ccccc3)ncn2)c1	?	/	?	/	/	3%
CC(=O)OC1CC(C)(C)N(OC(=O)c2ccccc2)C(C)(C)C1	21µM*	-26	?	-2%	7	-5%
Cc1ccc(C)n1-c1nnc(N2CCCC(C(=O)NCc3ccccc3)C2)s1 (stereo not drawn)	?	/	?	/	/	5%
COc1cc2c(cc1NC(=O)C(C)NCc1ccccc1)oc1ccccc12 (stereo not drawn)	16µM*	-6	?	-27%	-8	-3%
CCCCCCc1cc2cc(C(=O)Nc3ccccc3OC)c(=O)oc2cc1O	16µM*	7	16µM*	-5%	8	-2%
COc1cc(/C=N/n2c(-c3n[nH]c4c3CCC4)n[nH]c2=S)cc(OC)c1O	-18%	112	17%	1%	-3	/
Cc1ccccc1CCNC(=O)c1ccc2c(c1)c(C)c(C)n2C	?	/	?	/	/	11%
CCOc1ccc(NC(=O)CSc2nc3c(oc4ccccc43)c(=O)n2-c2ccccc2C)cc1	23µM*	/	?	/	/	2%
COc1ccc(-c2nn(-c3ccccc3)cc2/C=C2/SC(=S)N(CCC(=O)O)C2=O)c(C)c1	?	-9	?	-18%	-10	40µM*
O=C(Nc1nc(-c2ccc(F)c(F)c2)cs1)C1=COCCO1	?	-25	?	?	-4	3%
CCN(Cc1ccccc1)C(=O)Cn1c(=O)n(-c2ccc(Cl)cc2)c(=O)c2c(C)c(C(=O)N(C)C)sc21	?	/	-12%	/	/	2%
COc1ccc(/C=C/C(=O)Nc2cc(F)ccc2C)cc1S(=O)(=O)N1CCOCC1	?	-6	?	?	12	2%
